PubChem BioAssay (Tox21)
Unmarked numbers belong to inactive results. Activity calls are given as the source filed them. The call rests on the fitted dose curve; in most records, active means well fitted curve in the direction sought with a large enough effect in the repeat runs; inconclusive means weak or mixed curves; inactive means flat fitted curve, though single readings scatter.

experiment: qHTS assay to test for compound auto fluorescence at 535 nm (green) in HepG2 cells (AID 720675); settings: green autofluorescence 485/535 nm, 1 h; series mostly up to 91.3 µM
Source text: National Center for Advancing Translational Sciences [NCATS]
NIH Chemical Genomics Center [NCGC]
U.S. Environmental Protection Agency [EPA]
National Institutes of Environmental Health Sciences [NIEHS]
National Toxicology Program [NTP]
U.S. Food and Drug Administration [FDA]
Compound auto fluorescence often interferes with screening of the compound library against various biological targets and signaling pathways. Some of these compounds may have fluorophoric properties. Such properties may interfere with the assay outputs resulting in false positives and/or negatives. To decrease such complications and ensure the compound activities are relevant in terms of biological response, the Tox21 10K compound library was screened for auto fluorescence.
From the fluorophores used as reporter signals in our screening assays, the auto fluorescence equivalencies of compounds against three fluorophores have been evaluated: Triamterene, Fluorescein and Rose Bengal sodium for blue, green and red fluorescence, respectively. The fluorescence intensities were measured using Excitation/Emission wavelengths at 405/460nm, 485/535nm and 540/590nm for blue, green and red labels, respectively. This assay includes the green fluorescence data.
Tox21 Assay Protocol Summary:
2,000 HepG2 cells in 5 uL of culture medium (MEM containing 10% FBS) per well were dispensed into black wall/clear bottom 1536-well plates using a Multidrop Combi Dispenser (ThermoFisher Scientific, Waltham, MA). The assay plates were incubated overnight at 37 C to allow cell attachment to the well bottom, followed by the transfer of 23 nL compound or DMSO vehicle by a pintool work station (Kalypsys , San Diego, CA). After the assay plates were incubated for 1 hr at 37 C and 5% CO2, fluorescence intensities in the assay plates were measured by an Envision (PerkinElmer, Shelton, CT) plate reader using three labels for measuring blue, green and red fluorescence at […] 460, 535 and 590 nm respectively.
On the % scale 0 is the no-effect control and ±100 the full control effect.

| Structure (SMILES) | outcome | fluorescence, % of fluorescein control |
| --- | --- | --- |
| COc1ccc2c(c1OC)C(=O)O[C@@H]2[C@H]1c2c(cc3c(c2OC)OCO3)CCN1C | inactive |  |
| CC(C)C[C@H](NC(=O)CNC(=O)[C@H](Cc1ccc(O)cc1)NC(=O)[C@H](CO)NC(=O)[C@H](Cc1c[nH]c2ccccc12)NC(=O)[C@H](Cc1cnc[nH]1)NC(=O)[C@@H]1CCC(=O)N1)C(=O)N[C@@H](CCCN=C(N)N)C(=O)N1CCC[C@H]1C(=O)NCC(N)=O (stereo in doubt) | inactive |  |
| COCCOCCOCCOCCO | inactive |  |
| CCCCOC(=O)c1ccccc1 | inactive |  |
| CC(=O)NCc1c(I)c(NC(C)=O)c(I)c(C(=O)O)c1I | inactive |  |
| CC1COc2ccccc2N1 (stereo not given) | inactive |  |
| Nc1ncnc(Nc2ccccc2)n1 | inactive |  |
| CCOC(=O)c1ncn2c1CN(C)C(=O)c1cc(F)ccc1-2 | inactive |  |
| CC(N)C(=O)OC(C)(C)Cc1ccc(Cl)cc1 (stereo not given) | inactive |  |
| CN1CCN(CC(=O)N2c3ccccc3C(=O)Nc3cccnc32)CC1 | inactive |  |
| CC(CN)CC(C)(C)CCN (stereo not given) | inactive |  |
| COc1ccc2c(c1)C(=O)N(CCc1ccc(S(=O)(=O)NC(=O)NC3CCCCC3)cc1)C(=O)C2(C)C |  | -0.152% [at 18.6 µM] |
| CC(C)=CCOC(=O)c1ccccc1 | inactive |  |
| CCCCCCCCCC(C)=O | inactive |  |
| C=C(C)C(=O)OCCOP(=O)(O)OCCOC(=O)C(=C)C | inactive |  |
| CCCC/C=C/C=C\C=O | inactive |  |
| CCCCCCCCOS(=O)(=O)O | inactive |  |
| CC(C(=O)O)c1ccc2c(c1)CC(=O)c1ccccc1S2 (stereo not given) | inactive |  |
| Cc1cccc(C)c1NC(=O)c1ccccc1C(=O)O | inactive |  |
| O=C1O[C@@H]2[C@@H](O)[C@H](O)O[C@@H]2[C@H]1O | inactive |  |

| Structure (SMILES) | outcome | fluorescence, % of fluorescein control |
| --- | --- | --- |
| N#Cc1ccc(C(=O)O)cc1 | inactive |  |
| CC/C=C\CC1=C(C)CCC1=O | inactive |  |
| CCCCCCCCC(=O)Cl | inactive |  |
| CC1=CCC(C(C)C)=CC1 | inactive |  |
| O=C1c2cccc3c2[C@H](CCC3)CN1[C@@H]1CN2CCC1CC2 | inactive |  |
| OCCC(F)(F)C(F)(F)C(F)(F)C(F)(F)C(F)(F)C(F)(F)C(F)(F)C(F)(F)F | inactive |  |
| C=C(C)C1CCC(C)(O)CC1 (stereo not given) | inactive |  |
| CCC(C)NC(N)=O (stereo not given) | inactive |  |
| CC(CC=O)CCCC(C)(C)O (stereo not given) | inactive |  |
| CC(COC(C)(C)C)OCCCO (stereo not given) | inactive |  |
| COc1cc(NS(=O)(=O)c2ccc(N)cc2)nc(OC)n1 |  | -0.149% [at 18.6 µM] |
| BrCCCCCBr | inactive |  |
| COCCOCCOCCOCCOCCO | inactive |  |
| CC(C)=O | inactive |  |
| CN(CCOc1ccc(NS(C)(=O)=O)cc1)CCc1ccc(NS(C)(=O)=O)cc1 | inactive |  |
| Cc1ccccc1OCC(O)CO (stereo not given) | inactive |  |
| ClCCCl | inactive |  |
| CCCC/C=C\CCCCCCCCCC=O | inactive |  |
| C[Si](C)(C)C | inactive |  |
| O=C1CCCC(=O)O1 | inactive |  |
